# An excerpt weighted towards active compounds, which were near 11% of everything screened.
# HEK cytotox: cytotoxic compounds in HEK 293 cells; Potency, µM (highest dose often 115 µM), without a hit: at the highest dose activity change, negative = cytotoxicity, usual class: inhibitors; AID 1345083; HEK 293 viability, ATP luminescence (CellTiter-Glo), 48-72 h; 6.6% of 94,000 active; further: nearly all actives have a fitted effect of over 60% in size
#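 Cytotoxicity was scored by loss of ATP-coupled luminescence (CellTiter-Glo) in HEK 293 cells. Compound treatment ran 48 or 72 hr at 37 degree Celsius, 5% CO2, 95% humidity.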
# hNpr1 antagonist: blocks ANP-stimulated signaling of human Npr1 receptor; HEK293 hNpr1 GloSensor cGMP, ANP-stimulated luminescence; Potency, µM (top dose mostly 46.3 µM), for inactives: at the top dose activity change, negative = inhibition, usual class: inhibitors; 1.6% of 76,000 active; calls by dose curve; further: nearly all actives have a fitted effect of over 60% in size
#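 HEK293 cells stably expressing human Npr1 and cGMP GloSensor pGS-40F, loaded 2 h with 2% GloSensor reagent, given compound 30 min at room temperature. Luminescence read before and 20 min after 0.1 nM hNppA.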
# FLuc inh: inhibitors of firefly (Photinus pyralis) luciferase | P08659 | purified P. pyralis luciferase, luminescence, biochemical | Potency, µM (titrated, usually from 115 µM), most hits filed as inhibitors | 2.5% of 76,000 active; further: nearly all actives have a fitted effect of over 65% in size
#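 Inhibitors were tested against purified firefly luciferase in a biochemical, low-substrate format (both substrates at 10uM) and luminescence measured with a CCD imager.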
# 3T3 cytotox: cytotoxic compounds in NIH 3T3 cells; NIH 3T3 viability, CellTiter-Glo ATP luminescence, 48-72 h; Potency, µM (series often up to 96.7 µM), for the others: at the highest dose activity change, negative = cytotoxicity, actives largely listed as inhibitors; 4.3% of 94,000 active; AID 1345082; further: nearly all actives have a fitted effect of over 55% in size
#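 Viability of NIH 3T3 cells after 48 or 72 hr compound treatment at 37 °C was assessed by CellTiter-Glo, with luminescence imaged following a 10 min room-temperature step.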
# * = called active by the depositor; i = inactive; ? = inconclusive; / = not tested or not shown; [ ] = remark or other dose. Unless noted, the call rests on the fitted dose curve; in most records, active means well fitted curve in the direction sought with a large enough effect; inconclusive means small, poorly fitted or top-dose-only effect, or another doubt; inactive means no such curve, though single readings can be large; an effect the other way counts as inactive or inconclusive. On the % scale 0 is the no-effect control and ±100 the full control effect; potency means the concentration at half of the fitted maximal effect.
SMILES,HEK cytotox,hNpr1 antagonist,FLuc inh,3T3 cytotox
COc1ccc(CN2CCNc3cc(Nc4ccccc4)ncc3C2)cc1O,100µM*,-12.4%[70.6 µM],i,79.4µM*
Cc1noc(C)c1-c1cc2cc(CN(C)C)oc2c(NCC(C)C)n1,70.8µM*,-13.2%[70.6 µM],i,50.1µM*
O=C1CCN(S(=O)(=O)c2ccccc2)CCCN(C(=O)CN2CCOCC2)CCN1,i,5.0%,i,-7.8%
COCC(=O)NC[C@H]1O[C@@H](CC(=O)N2CCN(c3ccccc3OC)CC2)[C@H](O)[C@@H]1O,i,-0.9%,i,0.2%
CC(C)CCN1CCCC2(C1)C(=NC1CCCC1)NC(=O)N2c1cccnc1 (stereo not given),?,/,/,7.08µM*
COc1ccc(-c2cccc(C(=O)N3CCC(NC(=O)c4c(C)noc4C)CC3)c2)nn1,-17.1%,/,/,-25.6%
O=C(C1CC1)N1CCC(Cc2nc(C3CCOCC3)no2)CC1,7.5%,5.6%,i,-7.4%
O=C(NCCCc1ccccc1)c1n[nH]c2c1CN(C(=O)c1ccccc1Cl)CC2,?,0.0%,?,?
Cn1cc(CN2CCOCCNC(=O)CC2)c2ccccc21,-8.9%,0.7%,i,?
Cc1ccc(CN2CCCC(c3nn(-c4ccc(Cl)cc4)c(=O)[nH]3)C2)cc1 (stereo not given),35.5µM*,-26.0%,i,?
Cc1noc(-c2nc(-c3ccccc3C)no2)n1,-5.3%,2.6%,?,i
COC1CCC(C(=O)N2CC(CNc3ccccc3)C3(C2)CN(c2ccccc2)C3)CC1 (stereo not given),63.1µM*,-4.5%[70.6 µM],i,44.7µM*
Clc1ccc(-c2cnc([C@@H]3COCCN3Cc3ccccc3)[nH]2)cc1,89.1µM*,?,i,?
COCCCn1c(C)cc(C(=O)NCCc2noc(-c3ccccc3)n2)c1C,39.8µM*,-3.3%,i,?
COc1cccc(CC(=O)N2CCCC3(C2)NC(=O)N(Cc2cc(C)ccc2C)C3=O)c1 (stereo not given),-24.6%,-9.1%,i,-27.5%
O=C(NCC1CCCCC1)c1cn2cc(-c3ccc(F)cc3)sc2n1,-20.8%,/,/,-41.5%
Cc1cccc(CNC(=O)c2noc(-c3ccc4c(c3)OCO4)n2)c1,?,-2.5%,?,?
CCc1nc(-c2c3n(c(=O)n(Cc4ccccc4OC)c2=O)CCCCC3)no1,-13.3%,5.5%,i,?
O=C1COCC2(CN(c3ccccc3)C2)CN1c1ccc(OC(F)(F)F)cc1,89.1µM*,-10.7%[70.6 µM],i,89.1µM*
COc1cccc(S(=O)(=O)N2CCC3(CC2)CC(OC)CCO3)c1 (stereo not given),15.8%,-7.1%,i,3.0%
COc1cccc([C@@H]2CN(CC3CCOCC3)C[C@H]2C(=O)O)c1OC,-4.0%,0.7%,i,-8.3%
CCOc1ccc(CN2CCN(C/C=C/c3ccccc3OC)CC2CCO)cc1 (stereo not given),20µM*,-13.6%,i,?
COc1ccc(C2(C(=O)NCc3ccc4ccccc4c3)CCOCC2)cc1,-21.7%,/,/,-29.5%
CN1CCN(C(=O)[C@@H]2CCC[C@@H](NC3CCOCC3)CN(C)C(=O)C2)CC1,i,-1.8%[70.6 µM],i,4.2%[138 µM]
COc1ccccc1Nc1ccnc(N2CCCC(C(=O)NCc3ccc(F)c(F)c3)C2)n1 (stereo not given),?,/,/,12.6µM*
O=C(Nc1cccnc1)c1nc2c(o1)CCN(Cc1cccs1)CC2,89.1µM*,-19.2%[70.6 µM],?,?
CCc1nc2c(c(-c3ccc(OC)cc3)n1)CCN(Cc1cc(C)on1)CC2,3.9%,/,/,20µM*

# Screening results deposited in PubChem BioAssay by National Center for Advancing Translational Sciences (NCATS).
